Pf growth 48h: P. falciparum growth inhibition at 48 hours (one generation) | P. falciparum luciferase growth in erythrocytes, 48 h | 310,000 tested, 5.9% active | Potency, µM (top dose mostly 28.7 µM), for the others: at the highest dose activity change, negative = inhibition, most hits filed as inhibitors; also: potency is read from the fitted curve at half-maximal effect; % is scaled to controls: 0 for no effect and ±100 for the full control effect
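Luciferase-expressing P. falciparum in infected erythrocytes (2% hematocrit, 0.1% parasitemia final) in RPMI 1640/0.5% Albumax were exposed to compound for 48 hours at 37 C, 5% CO2; growth read as luminescence.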
Shiga inhibitor: inhibitors of Shiga toxin in Vero cells; Vero cells, Shiga toxin protein synthesis inhibition reporter; 290,000 tested, 9.2% active; inhibition, % at 38.7 µM; in the data active = inhibition mostly above about 28%, no sharp cut-off; inactive = mostly below about 43%; also: 0% is about no effect
HCMV inh: human cytomegalovirus inhibition. AID 1259415. activity change, negative = inhibition, % at 57.5 µM. 410,000 tested, 4.5% active. HFF cells, HCMV-luciferase reporter, 72 h; stronger effect = lower value; in the data active = activity change below about -60%; inconclusive = no clear call, values can overlap the other calls; inactive = above about -39%; also: % is scaled to controls: 0 for no effect and ±100 for the full control effect
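Luciferase read-out from HCMV-luciferase-infected HFFs (MOI 1 PFU/cell) 72 h post infection at 37C; compounds added after 16 h cell attachment; activity normalized between buffer-only basal and Salinomycin (10uM) inhibitor controls.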
Cycloheximide cs: affects cycloheximide protein synthesis inhibition readout, counter-screen. cell reporter, cycloheximide protein synthesis inhibition counterscreen. max response, %. 300,000 tested, 12% active; in the data active = max response mostly above about 13%, no sharp cut-off; inactive = mostly below about 14%; also: read at 38.3 µM for the half of the compounds with a filed dose; 0% is about no effect
Pf growth 96h: P. falciparum growth inhibition at 96 hours. Potency, µM (doses to about 28.7 µM), for inactives: at the top dose activity change, negative = inhibition, hits mostly inhibitors. 320,000 tested, 6.9% active. P. falciparum luciferase reporter growth, 96 h; also: potency is read from the fitted curve at half-maximal effect; % is scaled to controls: 0 for no effect and ±100 for the full control effect
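96 h incubation, 37 C, 5% CO2, of luciferase-reporter P. falciparum-infected RBCs (2% hematocrit, 0.05% parasitemia final) with test compounds; endpoint luminescence.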
* marks the source's active call; other numbers are inactive results; ? = inconclusive; nt = no result shown. This is a sample that favours compounds with a hit; in the whole collection about 20% have one here. Unless noted, calls follow the shape of the dose curve; as a rule, active = well fitted inhibition curve with a large enough effect; inconclusive = small, poorly fitted or top-dose-only effect, or another doubt; inactive = no such curve, though single readings can be large or run the other way.

SMILES | Pf growth 48h | Shiga inhibitor | HCMV inh | Cycloheximide cs | Pf growth 96h
COc1ccc(NC(=O)CN(C)C(=O)CCCSc2nc3ccccc3[nH]2)cc1 | ? | nt | -20 | nt | -5%
C#CCOCCOCCOCCNc1nc(N2CCN(C(=O)CCCCCCCCCCNC(=O)Cn3cc(C[C@@H](C)O)nn3)CC2)nc(N2CCN(C(=O)CCCCCCCCCCNC(=O)[C@H](CCCCN)n3cc(CCCC(=O)O)nn3)CC2)n1 | 5.2µM* | nt | -6 | nt | ?
O=C(CSc1nccc(=O)[nH]1)Nc1ccc2c(c1)OCCO2 | 277% | 155* | 47 | 42* | 126%
CCOC(=O)C1=C(c2ccccc2)N=c2sc(=Cc3cc(OC)c(OC)c(OC)c3)c(=O)n2C1c1cccs1 (centres undefined) | nt | nt | -14 | nt | nt
O=C(Nc1ccccc1F)C(Cc1ccccc1)n1cccc1 (centres undefined) | nt | nt | 11 | nt | nt
COCc1ccc(C(=O)N2CCCC(C(=O)c3ccc(Cl)cc3C)C2)o1 (centres undefined) | 6% | 12 | 0 | 5 | ?
O=C1NC(=O)N(Cc2ccccc2)C(=O)/C1=C\N1CCCc2ccccc21 | 19% | 65 | 30 | 28* | 70%
Cc1ccc2cc(CN(Cc3ccccc3)Cc3nnnn3C3CCCC3)c(=O)[nH]c2c1 | ? | 22 | -37 | 3 | ?
Cc1ccccc1CN1C[C@@H]2C[C@@H](c3cnc(N4CCOCC4)s3)N3CCC[C@@]23C1=O | ? | -9 | -76* | -6 | 13%
CCC(C)c1ccccc1N1CC(C(=O)NCCC2=CCCCC2)CC1=O (centres undefined) | ? | nt | -29 | nt | 15µM*
COCCNC(=O)C(c1ccc(C)o1)N(C(=O)c1snc(C(N)=O)c1N)c1ccc(C)cc1 (centres undefined) | ? | -4 | ? | -1 | nt
CN(/N=C/c1ccc(Cl)cc1)c1ncc(Cl)cc1C(F)(F)F | ? | 1 | -13 | 11* | 10%
Cc1ccccc1NC(=O)c1ccc([N+](=O)[O-])o1 | 10µM* | 45* | -13 | 30* | 3.7µM*
CCOC(=O)C1=C(C)NC(=O)NC1c1ccc([N+](=O)[O-])o1 (centres undefined) | 12% | 20 | 0 | 2 | 25%
CCc1ccccc1NC(=O)CCCN1C(=O)CCn2nc(-c3cn(C)c4ccccc34)cc21 | nt | nt | 9 | nt | nt
C=CCc1cccc(C=Nc2c[nH]c(=O)[nH]c2=O)c1O | 0% | nt | 46 | -3 | -22%
O=C(NN=C1CCCC1)c1ccccc1O | 17% | 58* | 60 | 18* | ?
CN=c1scc(-c2ccccc2F)n1/N=C/c1ccc(O)c(O)c1O | ? | -43 | -78* | -14 | -46%
COc1ccc(S(=O)(=O)N2CCSC2c2ccc(OC)c(OC)c2)cc1 (centres undefined) | ? | -5 | -62* | -2 | 102%
Cc1ccc(S(=O)(=O)Oc2ccc3ccc(O)cc3c2)cc1 | 18% | nt | 4 | 29* | -2%
CC(=O)Nc1ccc(C(=O)OCc2ccc(F)cc2Cl)cc1 | ? | 5 | -2 | 13 | ?
OC1(c2cccc(C(F)(F)F)c2)CCNCC1 | -1% | 16 | 22 | -2 | 13µM*
COc1cccc(-c2ccc(C3=CC(=O)CC(C)(C)C3=O)cc2)c1OC | nt | nt | -11 | nt | nt
COc1ccccc1CN=c1c([N+](=O)[O-])nn(-c2ccc3c(c2)OCCO3)n1O | -12% | 31* | 23 | 62* | -21%
Cc1cc(-c2cc(-c3ccc(Cl)cc3)on2)nc(NC2CCCC2)n1 | ? | -7 | 7 | 3 | ?
SMILES | Pf growth 48h | Shiga inhibitor | HCMV inh | Cycloheximide cs | Pf growth 96h
CCOC(=O)C1=C(C)N=c2sc(=Cc3ccc(OCC(=O)O)cc3)c(=O)n2C1c1ccc(SC)cc1 (centres undefined) | nt | nt | -2 | nt | nt
Cc1ccc(CC2S/C(=C(/C#N)C(=O)NCc3ccco3)N(c3ccccc3)C2=O)cc1 (centres undefined) | -18% | -12 | 7 | -6 | 15%
Cc1ccnc(NC(=O)c2cc([N+](=O)[O-])cc([N+](=O)[O-])c2)c1 | ? | 21 | -22 | 7 | 11%
O=C(Nc1ccc(Cl)cc1)c1cc(S(=O)(=O)N2CCc3ccccc32)ccc1F | nt | nt | 0 | nt | nt
CCCCCC[n+]1ccccc1/C=C/c1ccc(N(C)C)cc1 | nt | nt | -97* | nt | nt
Cc1cc(C(=O)N2CCCC(C(=O)c3ccc4ccccc4c3)C2)nn1C (centres undefined) | 10% | -5 | -21 | 1 | ?
O=C(CSc1nc2ccccc2s1)Nc1ccc(Cl)c(S(=O)(=O)N2CCOCC2)c1 | ? | 14 | -23 | 10 | 4.7µM*
O=c1cc(-c2ccc(O)c(O)c2)oc2cc(O)cc(O)c12 | -32% | 67* | ? | 56* | 4%
CCN(CC)c1nc2c(c(=O)[nH]c(=O)n2C)n1CCOc1ccccc1 | 0% | nt | 9 | -3 | 0.66µM*
Cc1nc2ccccc2n1Cc1n[nH]c(=S)n1-c1ccc(Cl)cc1 | 1% | -3 | -35 | -2 | 1%
CCNC(=O)C1(C)CCN1CCS(=O)(=O)c1ccc(C)cc1 (centres undefined) | nt | nt | -102* | nt | nt
COCCCN=C1NN=C(c2cc(C)n(Cc3ccccc3Cl)c2C)CS1 | ? | 45* | -65* | 22* | ?
COc1ccccc1N1CCN(C(=O)c2ccccc2N(C)S(=O)(=O)c2ccc(C)cc2)CC1 | 10µM* | -14 | -20 | 0 | ?
O=c1c2c3c(sc2nc2n1CCC2)CCC3 | 20% | -11 | 23 | -3 | 0.33µM*
COC(=O)c1ccc(-c2ccc(CNCC(O)c3ccccc3)o2)cc1 (centres undefined) | 2.6µM* | 1 | -5 | -3 | 12µM*
CNC(=O)C1CCC(Cn2c(=O)[nH]c3ccsc3c2=O)CC1 (centres undefined) | nt | nt | 19 | nt | nt
O=C(Oc1ccc(F)cc1)c1ccc2c(=O)n3c(nc2c1)CCC3 | -12% | nt | -8 | nt | 8%
CCc1ccc(OCC(=O)OC(C)C(=O)Nc2ccc(Cl)cn2)cc1 (centres undefined) | ? | nt | 21 | nt | -22%
COc1cc(OC)cc(C(=O)Nc2ccccc2N2CCOCC2)c1 | ? | 11 | -30 | 5 | 3%
Cc1c(C(=O)Nc2ccc3c(c2)OCCO3)sc2nc(-c3ccccc3)cn12 | ? | 6 | -84* | 12 | ?
COc1cccc(NC(=S)N2CCCC2c2ccc(OC)c(OC)c2)c1 (centres undefined) | ? | 52* | 0 | 33* | -14%
CCOc1cc(/C=N\Nc2nc(Nc3ccccc3)nc(N3CCOCC3)n2)ccc1OC(=O)c1ccco1 | ? | 9 | -5 | 20* | 7%
C[C@H]1[C@@H](NS(=O)(=O)c2cc(Cl)cc(Cl)c2)CC[C@@]23CCCN2C(=O)CCC[C@@H]13 | nt | nt | -5 | nt | nt
CCCC(=O)N1CCN(c2ccc(NC(=O)c3ccc(N4CCCC4)c([N+](=O)[O-])c3)cc2Cl)CC1 | nt | nt | -9 | nt | nt

Source: PubChem BioAssay (National Center for Advancing Translational Sciences (NCATS))
